The results in this text go back to PubChem BioAssay (Tox21).

Molecules are shown by their SMILES. Results filed as inconclusive are left out. A number with no mark means an inactive call. Calls of active or inactive are those of the source. The call rests on the fitted dose curve; in most records, active means well fitted cell-killing curve with a large enough effect in the repeat runs; inconclusive means weak or mixed curves, or effect the other way; inactive means flat fitted curve, though single readings scatter.
On the % scale 0 is the no-effect control and ±100 the full control effect; potency means the concentration at half of the fitted maximal effect.

The experiment in a line: qHTS assay to identify small molecule antagonists of the androgen receptor (AR) signaling pathway using the MDA cell line - cell viability counter screen (AID 743041; further: nearly all actives have a fitted effect of over 45% in size). As to conditions: MDA-kb2 viability, CellTiter-Fluor, 16 h, cells co-treated with R1881 androgen agonist; series mostly up to 70.3 µM; viability change, negative = cytotoxic: at the top concentration. The source says:
National Center for Advancing Translational Sciences [NCATS]
NIH Chemical Genomics Center [NCGC]
U.S. Environmental Protection Agency [EPA]
National Institutes of Environmental Health Sciences [NIEHS]
National Toxicology Program [NTP]
U.S. Food and Drug Administration [FDA]
Androgen receptor (AR), a nuclear hormone receptor, plays a critical role in AR-dependent prostate cancer and other androgen related diseases. Endocrine disrupting chemicals (EDCs) and their interactions with steroid hormone receptors like AR may cause disruption of normal endocrine function as well as interfere with metabolic homeostasis, reproduction, developmental and behavioral functions. To identify the compounds that inhibit AR signaling, MDA-kb2 AR-luc cell line (from ATCC, deposited by Wilson et al.) was used to screen the Tox21 10K compound library. MDA-kb2 AR-luc cell line is human breast carcinoma cell line that was stably transfected with a luciferase reporter gene under control of the MMTV promoter containing response elements for both androgen receptor (AR) and glucocorticoid receptor (GR). The cytotoxicity of the Tox21 compound library against the MDA-kb2 AR-luc cell line was tested in parallel by measuring the cell viability using CellTiter-Fluor assay (Promega, Madison, WI) in the same wells.
Tox21 Assay Protocol Summary:
MDA-kb2 AR-luc cells were dispensed at 3,000 cells/4 uL/well of culture medium into white wall/solid-bottom 1536-well plates using a Multidrop Combi (ThermoFisher Scientific, Waltham, MA) dispenser. After the assay plates were incubated at a 37C and 0% CO2 for 5 hr, 23 nL of compounds dissolved in DMSO, positive controls or DMSO only was transferred to the assay plate by a Pintool station (Kalypsys, San Diego, CA), followed by addition of 1 uL of agonist (R1881) in culture medium using a Bioraptr Flying Reagent Dispenser (FRD) workstation (Beckman Coulter, Indianapolis, IN, USA). The plates were incubated at a 37C and 0% CO2 for 16 h. After 15.5 h incubation, 1uL of CellTiter-Fluor reagent (Promega) was added using a Bioraptr FRD to each plate for measuring cytotoxicity. The fluorescence intensity was quantified on a ViewLux plate reader (PerkinElmer, Shelton, CT) following 30 min incubation at 37C and 0% CO2.
Take `Cc1cc(C)c(NC(=O)C[C@H](CC(=O)O)c2cccc3ccccc23)c(C(=O)N2CCC3(CCCC3)CC2)c1`: the “viability change, negative = cytotoxic” value was -1.36%.
The same measure, in the same setting: then `CC(C)(C)c1ccc(CN2CCN(C(c3ccccc3)c3ccc(Cl)cc3)CC2)cc1` (stereo not given), with -7.13%; and `CC(CN1c2ccccc2Sc2ccc(S(=O)(=O)N(C)C)cc21)N(C)C` (stereo not given), with 6.84%; and `CCc1ccc(S(=O)(=O)O)cc1`, with -2.73%.
With `CCCC(=O)Nc1ncnc2c1ncn2[C@@H]1O[C@@H]2COP(=O)(O)O[C@H]2[C@H]1OC(=O)CCC`, the “viability change, negative = cytotoxic” value is 7.35%.
On the same count and under the same terms, then `NC(=O)C[C@@H](N)C(=O)O`, with 6.24%.
In the case of `CCCCCCCCCCCCCCCC(=O)OC[C@@H](O)[C@H]1OC[C@H](O)[C@H]1O`, the “viability change, negative = cytotoxic” value is -12.5%.
Still for that read-out and setting: then `CCOC(=O)CN[C@@H](C(=O)N1CC[C@H]1C(=O)NCc1ccc(/C(N)=N/O)cc1)C1CCCCC1`, with -4.22%; and `O=P(O)(O)C(Sc1ccc(Cl)cc1)P(=O)(O)O`, with -14.8%.
Regarding `CC(=O)O[C@H]1C(=O)[C@@]2(C)[C@H]([C@H](OC(=O)c3ccccc3)[C@]3(O)C[C@H](OC(=O)[C@H](O)[C@@H](NC(=O)c4ccccc4)c4ccccc4)C(C)=C1C3(C)C)[C@]1(OC(C)=O)CO[C@@H]1C[C@@H]2O`, the “viability change, negative = cytotoxic” value is -19%.
`CC1C(=O)CC2C3(C)CCC2(C(C)C(=O)O)C(=O)C13` (stereo not given): the “viability change, negative = cytotoxic” value is 0.606%.
On the same count and under the same terms, then `C[C@@H](O)[C@H]1C(=O)N2C(C(=O)[O-])=C(SC3Cn4cnc[n+]4C3)[C@H](C)[C@H]12` (stereo not given in full), with -1.38%; and `CCOC(=O)CCC(=O)O[C@H]1[C@H](O[C@@H]2[C@@H](C)[C@H](O[C@H]3C[C@@](C)(OC)[C@@H](O)[C@H](C)O3)[C@@H](C)C(=O)O[C@H](CC)[C@@](C)(O)[C@H](O)[C@@H](C)C(=O)[C@H](C)C[C@@]2(C)O)O[C@H](C)C[C@@H]1N(C)C`, with 1.02%; and `N[C@H](CCC(=O)O)C(=O)O`, with 12.7%.
Still for that read-out and setting: then `O=C1NC(=O)[C@H]2[C@@H]1[C@@H]1C=C[C@H]2C1`, with -7.47%.
In the case of `CC1CC(OC(=O)C(O)c2ccccc2)CC(C)(C)C1` (stereo not given), the “viability change, negative = cytotoxic” value is -8.03%.
On the same count and under the same terms, then `CCCCCCCCCCCCOCCCN`, with 9.04%; and `COc1cc(NCCCC(C)N)c2ncccc2c1` (stereo not given), with 0.226%; and `CC[C@H](C)[C@H]1O[C@]2(CC[C@@H]1C)C[C@@H]1C[C@@H](C/C=C(\C)[C@@H](O[C@H]3C[C@H](OC)[C@@H](O[C@H]4C[C@H](OC)[C@@H](O)[C@H](C)O4)[C@H](C)O3)[C@@H](C)/C=C/C=C3\CO[C@@H]4[C@H](O)C(C)=C[C@@H](C(=O)O1)[C@]34O)O2`, with -0.129%.
Same read-out and setting: then `O=c1[nH]cnc2[nH]cc(CN3CCCCC3)c12`, with 1.12%; and `CN1c2cc(O)c(N=NC(N)=O)cc2CC1S(=O)(=O)O` (stereo not given), with 10.5%.
Still for that read-out and setting: then `CC[C@H]1NC(=O)[C@@H](NC(=O)c2ncccc2O)[C@@H](C)OC(=O)[C@H](c2ccccc2)NC(=O)[C@@H]2CC(=O)CCN2C(=O)[C@H](Cc2ccccc2)N(C)C(=O)[C@@H]2CCCN2C1=O`, with 0.617%.
In the case of `O=[n+]1ccn([O-])c2ccccc21`, the “viability change, negative = cytotoxic” value is -5.89%.
On the same count and under the same terms, then `O=C(Nc1ccc(/C=C/c2ccc(NC(=O)c3cc(S(=O)(=O)O)c4cccnc4c3O)cc2S(=O)(=O)O)c(S(=O)(=O)O)c1)c1cc(S(=O)(=O)O)c2cccnc2c1O`, with -0.0345%; and `CCCCCCCCCCCCCCCCCCCCCCO`, with -0.863%.
For the compound `CC(=O)[C@]1(O)Cc2c(O)c3c(c(O)c2[C@@H](O[C@H]2C[C@H](N)[C@H](O)[C@H](C)O2)C1)C(=O)c1c(O)cccc1C3=O`, the Potency is 11.9 µM (active).
In the case of `CC(C)(CO)[C@@H](O)C(=O)NCCCC(=O)O`, the “viability change, negative = cytotoxic” value was -0.288%.
Still for that read-out and setting: then `Cc1ccc(C2(O)CCN(CCCC(=O)c3ccc(F)cc3)CC2)cc1`, with -9.03%; and `C[C@@](Cc1ccc(O)c(O)c1)(NN)C(=O)O`, with -13%; and `CCN(CC)c1ccc(N=Nc2ccc(S(=O)(=O)N(C)C)cc2)c(S(=O)(=O)NCC[n+]2ccccc2)c1`, with -2.68%.
Still for that read-out and setting: then `CC(=O)OCC(=O)[C@@]1(O)[C@H](C)C[C@H]2[C@@H]3C[C@H](F)C4=CC(=O)C=C[C@]4(C)[C@H]3[C@@H](O)C[C@@]21C`, with 18.2%; and `CCN1C(=O)NC(c2ccccc2)C1=O` (stereo not given), with 5.55% [at 32.5 µM].
Same read-out and setting: then `O=C(O)[C@H]1/C(=C/CO)O[C@@H]2CC(=O)N21`, with -10.3%; and `O=P(O)(O)OC[C@H]1O[C@](O)(COP(=O)(O)O)[C@@H](O)[C@@H]1O`, with -0.372%.
As to `O=C1/C(=C\c2cccs2)CCC/C1=C\c1cccs1`, the “viability change, negative = cytotoxic” value was -19%.
Regarding `CCCCCCCCCCCCCCCCSCC(COC)COP(=O)([O-])OCC[N+](C)(C)C` (stereo not given), the “viability change, negative = cytotoxic” value was -0.911%.
Turning to `CN1c2c(nc(N)[nH]c2=O)NCC1CNc1ccc(C(=O)NC(CCC(=O)O)C(=O)O)cc1` (stereo not given), the “viability change, negative = cytotoxic” value is 2.86%.
For the compound `C#C[C@]1(O)CC[C@H]2[C@@H]3CCC4=CC(=O)CC[C@@H]4[C@H]3C(=C)C[C@@]21CC`, the “viability change, negative = cytotoxic” value was 8.02%.
`CSc1nc2cc(Oc3cccc(Cl)c3Cl)c(Cl)cc2[nH]1`: the “viability change, negative = cytotoxic” value was 2.15%.
On to `CC(C)CN(C[C@@H](O)[C@H](Cc1ccccc1)NC(=O)O[C@@H]1CCOC1)S(=O)(=O)c1ccc(N)cc1`, for which the “viability change, negative = cytotoxic” value is 2.32%.
